Results published in PubChem BioAssay AID1159580 (chemical genetic matrix, 2015).
“And” between values parts separate entries of the source, which are not always exact repeats. Identical values can stand only once. In all, about 5,500 compounds went through this assay and about 2,000 (36%) were called active. Not shown: some 18% with an inconclusive outcome. Cut-off read from the data, not from the text of the source: active = normalized growth mostly below about 0.91 (no sharp cut-off); inconclusive = no clear call, values can overlap the other calls; inactive = mostly above about 0.92. Some of the results follow.

Assay: chemical genetic growth profiling, strain panel (AID 1159580);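 note: tested at 20 µM; growth read once vehicle control cultures reached saturation at 30 °C; 1 = growth at the plate median or of vehicle wells; lower values mean less growth of the strain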
Details: S. cerevisiae deletion strains, growth OD

Measured: normalized growth

CC(=O)OCC(=O)[C@@]1(O)CCC2C3CCC4=CC(=O)C=CC4(C)C3[C@@H](O)C[C@@]21C (stereo partly drawn)
inactive: locus YAL021C, strain ccr4, hits give low values 1 | locus YAL026C, strain drs2, hits give low values 1 | locus YAL030W, strain snc1, hits give low values 0.997 | locus YBL061C, strain skt5, hits give low values 0.996 | locus YBR009C, strain hhf1, hits give low values 1.01 | locus YBR021W, strain FUR4, hits give low values 1.02 | locus YBR023C, strain chs3, hits give low values 0.994 | locus YBR171W, strain sec66, hits give low values 0.973 | locus YBR229C, strain ROT2, hits give low values 1.01 | locus YBR231C, strain swc5, hits give low values 0.978 | locus YBR279W, strain paf1, hits give low values 0.993 | locus YCL011C, strain gbp2, hits give low values 0.996 | locus YCL016C, strain dcc1, hits give low values 1.01 | locus YCL029C, strain bik1, hits give low values 1.02 | locus YCL061C, strain MRC1, hits give low values 0.997 | locus YCL069W, strain vba3, hits give low values 1 | locus YCR088W, strain abp1, hits give low values 0.998 | locus YDL005C, strain med2, hits give low values 0.992 | locus YDL035C, strain GPR1, hits give low values 1.02 | locus YDL040C, strain nat1, hits give low values 1 | locus YDL074C, strain BRE1, hits give low values 1.02 | locus YDL101C, strain DUN1, hits give low values 1 | locus YDL134C, strain PPH21, hits give low values 1.01 | locus YDL185W, strain tfp1, hits give low values 1.02 | locus YDL192W, strain arf1, hits give low values 1.02 | locus YDR001C, strain nth1, hits give low values 1 | locus YDR069C, strain doa4, hits give low values 0.99 | locus YDR101C, strain arx1, hits give low values 1.02 | locus YDR137W, strain rgp1, hits give low values 0.978 | locus YDR150W, strain NUM1, hits give low values 1 | locus YDR159W, strain sac3, hits give low values 1 | locus YDR162C, strain NBP2, hits give low values 1.01 | locus YDR195W, strain ref2 0.984 | locus YDR297W, strain sur2, hits give low values 0.992 | locus YDR318W, strain mcm21, hits give low values 1.03 | locus YDR334W, strain swr1, hits give low values 1 | locus YDR335W, strain msn5, hits give low values 1 | locus YDR388W, hits give low values 1.02 | locus YDR392W, strain spt3, hits give low values 1.02 | locus YDR502C, strain sam2, hits give low values 1.01 | locus YEL003W, strain gim4, hits give low values 0.998 | locus YEL037C, strain rad23, hits give low values 1 | locus YEL061C, strain CIN8 (second series), hits give low values 0.98 | locus YEL061C, strain CIN8, hits give low values 1 | locus YER015W, strain faa2, hits give low values 0.996 | locus YER016W, strain bim1, hits give low values 1.01 | locus YER110C, hits give low values 1.01 | locus YER111C, strain swi4, hits give low values 0.996 | locus YER155C, strain BEM2 (second series), hits give low values 0.978 | locus YER155C, strain BEM2, hits give low values 1 | locus YER167W, strain BCK2, hits give low values 1.01 | locus YFR010W, strain ubp6, hits give low values 0.993 | locus YGL078C, strain dbp3, hits give low values 1.01 | locus YGL086W, strain mad1, hits give low values 1 | locus YGL167C, strain pmr1, hits give low values 0.999 | locus YGL173C, strain kem1, hits give low values 0.992 | locus YGL227W, strain vid30, hits give low values 1 | locus YGL240W, strain doc1, hits give low values 0.972 | locus YGL248W, strain PDE1, hits give low values 1.01 | locus YGL253W, strain hxk2, hits give low values 1.01 | locus YGR135W, strain pre9, hits give low values 1.02 | locus YGR252W, strain gcn5, hits give low values 1.05 | locus YHR013C, strain ard1, hits give low values 0.978 | locus YHR027C, strain rpn1, hits give low values 1 | locus YHR030C, strain SLT2, hits give low values 1 and 0.977 | locus YHR079C, strain IRE1 (second series), hits give low values 1.02 | locus YHR079C, strain IRE1, hits give low values 0.964 | locus YHR094C, strain hxt1, hits give low values 1.01 | locus YHR129C, strain ARP1, hits give low values 1 | locus YHR142W, strain chs7, hits give low values 0.989 | locus YHR200W, strain rpn10, hits give low values 1.01 | locus YIL066C, strain RNR3, hits give low values 1.01 | locus YIL073C, strain SPO22, hits give low values 1.03 | locus YIL125W, strain kgd1, hits give low values 1.01 | locus YIR030C, strain dcg1, hits give low values 1.02 | locus YJL092W, strain hpr5, hits give low values 0.995 | locus YJL095W, strain BCK1 (second series), hits give low values 0.995 | locus YJL095W, strain BCK1, hits give low values 1.03 and 0.993 | locus YJL115W, strain asf1, hits give low values 0.994 | locus YJL129C, strain trk1, hits give low values 0.97 | locus YJL134W, strain LCB3, hits give low values 1.01 | locus YJL154C, strain vps35, hits give low values 0.996 | locus YJL164C, strain tpk1, hits give low values 1.01 | locus YJL166W, strain qcr8, hits give low values 0.951 | locus YJL168C, strain set2, hits give low values 1.02 | locus YJL187C, strain SWE1 (second series), hits give low values 1.01 | locus YJR043C, strain POL32, hits give low values 1.01 | locus YJR066W, strain TOR1, hits give low values 0.935
